This is part of a sample that, as a whole, favours compounds with a hit. Of some 83,000 tested, about 20% had one in any assay.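 Values shown are percent growth following 48 h exposure of cells in 96-well plates to a single concentration of compound; below 10 was considered active.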 Values without a mark were called inactive. Active and inactive are the calls of the source.
Tested on: HT29 colon
Experiment: NCI-60 one-dose screen, 48 h (100 = growth as untreated, 0 = no growth, -100 = all killed)
Details: 10 µM unless noted
Experimental: Growth inhibition of the HT29 human tumor cell line is measured as a screen for anti-cancer activity. Cells are grown in 96 well plates and exposed to the test compound for 48 hours. Compounds are tested at a single concentration, which is 10^-5 M for most compounds. The reported endpoint is percent growth (GI% or GIPRCNT), where numbers from 0 - 100% represent growth inhibition, and numbers from -100% - 0 represent cell death. For example, a value of 40 represents 60% growth inhibition. A value of 0 means no net growth occurred over the course of the experiment. A value of -40 indicates 40% of cells at the beginning of the experiment died by the end of the experiment. A value of -100 means all cells are dead at the end of the experiment.
NCI-60 Human Tumor Cell Lines Screen was performed using the standard one-dose NCI protocol, which is described in more detail at https://dtp.cancer.gov/discovery_development/nci-60/default.htm.
Compounds with GIPRCNT values below 10 were considered active. Activity score was based on GIPRCNT using the following formula: […]
Score is 0 for GIPRCNT values of 100 or above, 50 for GIPRCNT values of 0, and 100 for GIPRCNT values of -100.

Row | Structure (SMILES) | growth
1 | COc1cc(C(=O)c2c(-c3ccccc3)oc3c(OC)cccc23)cc(OC)c1O | 6.79% (active)
2 | Fc1ccc(COc2ccc(Nc3ncnc4sc5c(c34)CCCC5)cc2)cc1 | 77.8%
3 | C/C(=N\Nc1nc(C)cs1)c1cc2ccccc2o1 | 103%
4 | COc1ccc(C2=Nc3c/c(=C\c4c(O)[nH]c5cc(Cl)ccc45)ccc3=N2)cc1 | 39.8%
5 | Cc1c2cnccc2c(C)c2c1c1cc(C3OCCCO3)ccc1n2C | 1.09% (active)
6 | O=C1NC(=O)c2c1c1c3ccccc3[nH]c1c1oc3cc(Br)ccc3c21 | 76.9%
7 | O=C(/C=C/C12c3ccccc3C(c3ccccc31)C1C(=O)NC(=O)C12)c1ccccn1 (stereo not given) | 0.981% (active)
8 | CCCCCCNc1nc(NCCCCCC)c2[nH]c(NCCCCCC)nc2n1 | 36.6%
9 | C/C(=C(\c1ccc(OCCN2CCCCCC2)cc1)c1ccc(OC(=O)Cc2ccccc2)cc1)c1ccc(Cl)cc1 | -8.13% (active)
10 | O=C(CSc1nc2ccc([N+](=O)[O-])cc2[nH]1)Nc1ccc(Br)cc1 | 75.1%
11 | N#C/C(=C\c1ccc(Br)cc1)c1cc2ccccc2[nH]1 | 109%
12 | COc1ccc(NC(=O)c2ccc(C(=O)Nc3ccc(OC)cc3OC)cc2)c(OC)c1 | 90%
13 | NC(=O)OCCn1cc(-c2nc(-c3c[nH]c4ncccc34)cs2)c2ccccc21 | 8.34% (active)
14 | COc1ccc(/C(C)=C(\c2ccc(Cl)cc2)c2ccc(OCCN3CCCC3)cc2)cc1 | -18.1% (active)
15 | Nc1c(C(=O)Nc2ccccn2)sc2nc3c(cc12)C(O)CCC3 (stereo not given) | 11.8%
16 | Cc1cc2nc3c4ccccc4n(CCN(C)C)c3nc2cc1C | 8.23% (active)
17 | COc1cc(-c2nc(SCCC(C)C)nc(N3CCOCC3)c2C#N)cc(OC)c1OC | 19.2%
18 | O=C(Cn1nnc2ccccc21)N/N=C/c1ccccc1F | 99.5%
19 | CCN(CC)CCN(CCN(CC)CC)c1ccccc1 | 102%
20 | O=C(/C=C/c1ccccc1)Nc1ncc(Cc2ccccc2)s1 | 4.97% (active)

Row | Structure (SMILES) | growth
21 | C#CCn1cnc2c(Nc3cccc(NC(=O)CCl)c3)ncnc21 | 26.9%
22 | CC(C)c1ccc(C(=O)Nc2sc3cc(O)ccc3c2C#N)cc1 | 57.8%
23 | Cc1cc2oc(=O)cc(CP(=O)(O)O)c2cc1O | 106%
24 | COc1cc2c(cc1O)[C@@]1(C)[C@H](c3ccccc3Br)OC(=O)N1CC2 | 96.7%
25 | Cn1c(/C=C/[N+](=O)[O-])cc2ccccc21 | -53.2% (active)
26 | C[Se]C(=O)CC1=C2C=C(F)C=CC2/C(=C\c2ccc(S(C)=O)cc2)C1C (stereo not given) | 13.8%
27 | COC(=O)/C(CCC=C(C)C)=C1\[C@@H](OC(C)=O)C[C@@]2(C)[C@H]1CC(=O)[C@H]1[C@@]3(C)CCC(N4CCCC4)[C@@H](C)[C@@H]3CC[C@@]12C (stereo not given in full) | 68.2%
28 | CC(C)CCSc1nc(Nc2ccccc2)c(C#N)c(-c2ccccc2)n1 | 50.7%
29 | CCOC(=O)c1c(C)nc2ccccc2c1/C=C/c1ccc(OC)cc1 | 73.5%
30 | COc1ccc(-c2ccc(-c3ccc(C(=N)N)cn3)s2)cc1 | 16.1%
31 | CC(C)c1ccc(NC(=O)Nc2ccc(NC(=O)c3ccccc3N)cc2)cc1 | 26.5%
32 | COc1cc2c(c(OC)c1OC)C(=O)N[C@@H]1[C@@H](O)[C@@H](O)[C@H](O)C[C@@H]21 | 107%
33 | CCN(CC)CCOc1nc2c3ccc(Cl)cc3nn2c2ccccc12 | 15.2%
34 | O=C1/C(=C/c2ccc(C(F)(F)F)cc2)COc2ccc(O)c(O)c21 | 8.23% (active)
35 | CC(=O)N(Cc1ccccc1)c1nc2ccc(O)c(CN(C)C)c2s1 | 109%
36 | C=CCn1c(SCC(=O)Nc2ccc(C(=O)/C=C/c3ccc(OC)cc3)cc2)nnc1-c1ccccc1 | 85.3%
37 | O=C(O)c1cccc(N/C=C/C(=O)c2cc3cc(Br)ccc3oc2=O)c1 | 108%
38 | C/C(C=O)=C\c1ccc2c(c1)OCO2 | 110%
39 | CCOC(=O)c1c(-c2ccc(Cl)cc2)c(C#N)c2c(C#N)c(N)nn2c1N | 49.7%
40 | O=C(/C=C/c1cccc(Cl)c1)c1cccc(OCCCCOc2cccc(C(=O)/C=C/c3cccc(Cl)c3)c2)c1 | 76.1%

Source: PubChem BioAssay (NCI)
